MBNL1-CUG inh: qHTS Assay for Inhibitors of MBNL1-poly(CUG) RNA binding | Potency, µM (top dose mostly 57.5 µM), for inactives: at the highest dose activity change, negative = inhibition, usual class: inhibitors | 280,000 compounds, 0.036% hits | TR-FRET MBNL1-His/biotin-(CUG)12 binding, 665/545 ratio | Muscleblind-like protein 1 (Homo sapiens), Q9NR56; active = well fitted inhibition curve with a large enough effect in the signal ratio, with a control signal flat, not every such curve was filed as active; inconclusive = small, poorly fitted or top-dose-only effect, or effect the other way, or a change in a side signal; inactive = no such curve, though single readings can be large or run the other way; the % refers to the signal ratio; note: potency is the fitted concentration of half-maximal effect; % is set by controls: 0 for no effect and ±100 for the full control effect
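Compound titration spanned 92 nM–58 uM against the MBNL1-His/biotin-(CUG)12 complex. After 60 min at room temperature with 5 nM streptavidin-XL665 and 0.055 ng/ul terbium anti-His, ratiometric 665/545 nm emission (Ex 340 nm) normalized to controls.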
CBFb RUNX1 block: qHTS Assay for Compounds Blocking the Interaction Between CBF-beta and RUNX1 for the Treatment of Acute Myeloid Leukemia. AlphaScreen CBFb-His/RUNX1-biotin binding, biochemical. Potency, µM (titrated, usually from 59.8 µM), inactives show top-dose activity, negative = inhibition, most hits filed as inhibitors. 230,000 tested, under 10 active; note: % of control where 0% means no effect
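CBFb-His/RUNX1-biotin, 30 nM each, preincubated 20 min RT; compound 15 min RT; Ni + streptavidin beads 50 ng each, 90 min RT; AlphaScreen read.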
RORg inh: qHTS for inhibitors of ROR gamma transcriptional activity; Nuclear receptor ROR-gamma (Mus musculus), P51450; Drosophila S2 Gal4-RORgamma UAS-luciferase reporter, 20 h; Potency, µM (titrated, usually from 53.6 µM), without a hit: at the top dose activity change, negative = inhibition, usual class: inhibitors; 310,000 compounds, 5.4% hits; note: potency is the fitted concentration of half-maximal effect; % is set by controls: 0 for no effect and ±100 for the full control effect; nearly all actives have a fitted effect of over 60% in size
Target sequence (P51450 whole entry, looked up, the tested form may be a part): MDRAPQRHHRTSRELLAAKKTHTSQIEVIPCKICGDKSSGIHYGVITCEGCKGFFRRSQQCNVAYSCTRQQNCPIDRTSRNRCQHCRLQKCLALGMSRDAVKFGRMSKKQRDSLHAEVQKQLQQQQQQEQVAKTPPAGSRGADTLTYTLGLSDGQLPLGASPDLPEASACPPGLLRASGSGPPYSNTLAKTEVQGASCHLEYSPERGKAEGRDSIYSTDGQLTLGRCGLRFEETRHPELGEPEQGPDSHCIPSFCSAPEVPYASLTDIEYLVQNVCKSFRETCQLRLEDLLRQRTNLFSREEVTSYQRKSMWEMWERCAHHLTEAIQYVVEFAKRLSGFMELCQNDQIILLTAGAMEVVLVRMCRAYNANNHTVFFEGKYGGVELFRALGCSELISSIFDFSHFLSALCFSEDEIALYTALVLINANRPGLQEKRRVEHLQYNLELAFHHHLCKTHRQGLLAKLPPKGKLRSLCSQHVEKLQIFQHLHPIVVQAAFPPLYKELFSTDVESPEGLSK
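Stably transfected Drosophila Schneider cells are the test system, with ROR gamma fused to Gal4 and luciferase under UAS control; luminescence is read after 20 hr of 700 uM copper sulfate induction at ambient temperature.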
Six1-Eya2 blk: qHTS Assay for Inhibitors of the Six1/Eya2 Interaction; activity change, % (concentration not given with the values); AlphaScreen GST-Six1/His-Eya2 binding, biochemical; active compounds read low; Homeobox protein SIX1 (Homo sapiens) + Protein phosphatase EYA2 (Homo sapiens), …; 360,000 compounds, 0.56% hits; in the data active = activity change below about -65%; inconclusive = mostly about -30% to -63%; note: % is set by controls: 0 for no effect and ±100 for the full control effect
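Six1/Eya2 binding was read as AlphaScreen signal after compounds were pinned into GST-Six1 plus His-tagged Eya2 (5X stock 250/500 nM) in pH 8.0 Tris/NaCl/TCEP buffer, beads added, then incubated 1 h, 37 C, dark.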
Gal4-VP16 FLuc: VP16 counterscreen qHTS for inhibitors of ROR gamma transcriptional activity; Potency, µM (doses to about 53.6 µM), for the others: at the highest dose activity, negative = inhibition, usual class: inhibitors; 310,000 compounds, 3.5% hits; AID 2546, 2010; Drosophila S2 Gal4-VP16 UAS-luciferase, luminescence, 20 h;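 note: Gal4-VP16 expression switched on by copper sulfate through the metallothionein promoter; potency is the fitted concentration of half-maximal effect; % is set by controls: 0 for no effect and ±100 for the full control effect; nearly all actives have a fitted effect of over 50% in size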
CtBP-E1A blk: qHTS Assay for Inhibitors of the CtBP/E1A Interaction; CtBP / adenovirus E1A interaction (AlphaScreen); AlphaScreen GST-E1A/His-CtBP binding, 1536-well; active compounds read low; activity change, % (concentration not given with the values); 340,000 compounds, 0.49% hits; AID 651724, 2012; in the data active = activity change below about -65%; inconclusive = mostly about -30% to -63%; note: % is set by controls: 0 for no effect and ±100 for the full control effect
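Protein mix (5X: 125 nM each GST-E1A, His-CtBP) was incubated with pinned compound 2 h at 37 deg C in dark, in 50 mM Tris pH 8.0 buffer with 300 mM NaCl. Glutathione donor and nickel acceptor beads followed; AlphaScreen signal read after 1 h.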
Active calls of the source: *; ? = inconclusive; nt = not tested or not shown; [ ] = remark or other dose. Sampled rows, rich in hits. Any-hit rate of the full collection: about 5.5%. Unless noted, calls come from the whole dose curve; as a rule, active = well fitted curve in the direction sought with a large enough effect; inconclusive = small, poorly fitted or top-dose-only effect, or another doubt; inactive = no such curve, though single readings can be large; an effect the other way counts as inactive or inconclusive.

SMILES	MBNL1-CUG inh	CBFb RUNX1 block	RORg inh	Six1-Eya2 blk	Gal4-VP16 FLuc	CtBP-E1A blk
CC(C)(C)c1ccc(OCCCC(=O)N2CCOCC2)cc1	3.3%	5.5%	?	6.9	11.2µM*	nt
CCCCn1c(-c2c(Cl)c(C)nn2C)n[nH]c1=S	0.2%	-1.8%	2.24µM*	-9.6	-1.6%	12.5
COc1ccc(/C=C/C(=O)Oc2cccc(/C=N/NC(=O)c3cccc(F)c3)c2)cc1	-5.6%	-3.2%	?	-12.6	?	?
Brc1ccc(C2C3=C(Nc4ncnn42)c2ccccc2OC3c2ccncc2)cc1 (configuration not stated)	4.6%	-13.1%	?	-4.0	-24.9%	-11.3
CCOC(=O)N/N=C1/C[C@@H](O)[C@@H](O)[C@@H]2[C@@H]3C(=O)N(Cc4ccc5c(c4)OCO5)C(=O)[C@H]3CC[C@@H]12	nt	12.5%[13.1 µM]	-7.1%[10 µM]	nt	1.3%[10 µM]	nt
COc1ccc2c(c1)-c1nc(NC(=O)c3ccco3)sc1CC2	-14.6%	4.7%	-16.7%	-9.6	-1.9%	-6.5
Cc1cn([C@H]2C[C@H](O)[C@@H](CNCc3cccn3-c3ccncc3)O2)c(=O)[nH]c1=O	nt	nt	nt	-3.8	nt	6.0
CCOC(=O)C(Sc1nnc(-c2ccncc2)o1)C(C)=O (configuration not stated)	9.7%	-14.3%	5.01µM*	-4.0	4.47µM*	-13.9
O=C(NCc1ccc2c(c1)OCO2)c1nc(S(=O)(=O)Cc2ccccc2F)ncc1Cl	6.2%	nt	7.08µM*	-14.1	3.55µM*	nt
Cc1cc(N/N=C/c2ccc3c(c2)OCO3)nc2ccccc12	-4.5%	4.2%	12.6µM*	-7.8	-10.9%	-4.8
Cc1cccc(NC(=O)CNC(=O)CCNC(=O)c2ccc(C(C)(C)C)cc2)c1C	nt	nt	nt	2.8	nt	nt
Cc1ccc(C)c(NC(=S)N=Nc2c(O)n(C)c3ccc(S(=O)(=O)N4CCOCC4)cc23)c1	3.0%	-6.3%	0.631µM*	-3.6	1.12µM*	0.7
O=S(=O)(c1ccc(Cl)c(C(F)(F)F)c1)N1CCN(CC(O)COc2ccccc2F)CC1 (configuration not stated)	2.9%	nt	7.0%	-3.1	-6.4%	-12.6
Cc1cc(C)cc(NC(=O)CSc2nnc(Cc3cccn3C)n2-c2ccc(F)cc2)c1	?	1.1%	?	-14.8	11.2µM*	-5.4
COc1ccc([C@@H]2CC(=O)[C@@H]3CN(S(=O)(=O)c4ccc(Cl)cc4)[C@H](c4ccc(C)cc4)C[C@@H]3N2S(=O)(=O)c2ccccc2)cc1	nt	nt	nt	7.7	nt	-14.3
CCCCS/C(N)=N/N=C/c1cc(C)ccc1O	5.6%	4.2%	5.62µM*	-14.3	5.01µM*	-22.5
COc1ccc(Cl)cc1NC(=S)NCCc1ccc(F)cc1	-8.0%	nt	14.1µM*	-5.1	17.8µM*	4.9
O=C(NCc1cc(Cl)cc(Cl)c1)c1ccc2nc([C@@H]3O[C@H](CO)[C@H](O)[C@H](O)[C@H]3O)[nH]c2c1	nt	nt	nt	-7.4	nt	-3.8
Oc1cc2cc(CCN3CCN(c4nsc5ccccc45)CC3)c(Cl)cc2[nH]1	nt	nt	?	nt	1.6%	nt
Cc1ccc(NC(=S)N2CCN(c3ccccn3)CC2)cc1C	5.0%	nt	?	-2.9	12.6µM*	-0.2
Cc1ccc(Nc2c(-c3ccccn3)nc3cc(C)ccn23)cc1	27.7%	nt	12.6µM*	-81.5*	?	-93.1*
COc1ccccc1N1C(=O)CC(Sc2nccc(C)n2)C1=O (configuration not stated)	3.7%	4.6%	11.2µM*	-1.4	?	-0.2
OC(COc1ccccc1)CSc1ncn[nH]1 (configuration not stated)	-10.8%	0.6%	10.7%	4.4	-17.8%	4.9
Cn1c(O)c(N=NC(=O)c2cccc(S(=O)(=O)N3CCCCC3)c2)c2ccccc21	6.7%	?	-1.4%	?	-13.7%	?
Cc1ccc(C2=NS(=O)(=O)N(C)C(C(=O)N3CCOCC3)=C2)cc1	16.4%	nt	5.2%	-0.9	-4.4%	3.0
SMILES	MBNL1-CUG inh	CBFb RUNX1 block	RORg inh	Six1-Eya2 blk	Gal4-VP16 FLuc	CtBP-E1A blk
Cc1ccc[n+](CC(=O)Nc2c(Cl)cc(Cl)cc2Cl)c1	7.1%	3.2%	12.6µM*	-5.3	2.3%	-0.1
CSc1ccc(C2NN=C(c3ccccc3)S2)cc1 (configuration not stated)	nt	nt	nt	9.2	nt	15.5
Nc1ccc(-c2ccc(N)c(C(=O)O)c2)cc1C(=O)O	-10.9%	?	-2.0%	1.3	-22.8%	-2.0
CN(Cc1ccc(Cl)s1)C(=O)CN1C(=O)N(C)C2(CCCCC2)C1=O	nt	nt	nt	7.8	nt	-7.0
C=CCn1c(-c2ccc(Cl)cc2)cnc1SC(C)C(N)=O (configuration not stated)	5.0%	-11.2%	7.94µM*	-1.5	?	-0.5
CC(C)Oc1ccc(Cc2cnc(=S)[nH]c2N)cc1	-6.0%	-4.9%	11.2µM*	-5.7	-23.8%	nt
Cc1ccc(-c2cnc3ccccc3n2)cc1C	18.9%	nt	10µM*	29.1	?	nt
Fc1ccc(NC(=S)NCCc2ccccn2)cc1	2.1%	3.5%	10µM*	9.1	?	-3.1
O=C(O)c1ccc(-n2nc(C(F)(F)F)cc2-c2cccs2)cc1	2.6%	nt	-5.8%	2.7	-10.1%	nt
Cc1cccnc1NC(=S)NC(=O)c1oc2ccccc2c1C	6.2%	nt	2µM*	1.7	6.31µM*	2.1
COC(=O)Cn1cc(/C=N/NC(=O)c2ccc(C#N)cc2F)c2ccccc21	8.1%	6.0%	10µM*	-7.3	-1.6%	-6.3
O=C(c1ccc(Cl)cc1)C1CCN(C(=O)c2ccc(F)cc2)CC1	5.0%	nt	38.7%	-0.1	?	10.7
Nc1c(C(=O)N2CCOCC2)sc2nc3c(cc12)CCCC3	?	nt	10µM*	2.2	?	12.7
CCCCN1C(=O)C(CC(=O)NC2CC2)CC(C(=O)N(C(C)C)C(C)C)=C1C (configuration not stated)	nt	nt	nt	4.6	nt	4.4
O=[N+]([O-])c1ccc(O)c(/C=N/n2c(-c3ccccc3)n[nH]c2=S)c1	7.3%	nt	?	-0.6	?	-2.7
CCOc1ccc(C2C=C(c3ccc(C)cc3)Nc3ncnn32)cc1 (configuration not stated)	?	7.6%	11.2µM*	nt	-6.0%	nt
O=C(Nc1cccc(Cl)c1)Nc1sccc1-c1nc2ccccc2s1	3.5%	24.4%	?	11.1	18.6%	8.4
